Data reported in PubChem BioAssay (Tox21).
Several values for one entry are separate records, joined by “and”; a condition that tells them apart may be missing. Equal values may be shown once. Records with an inconclusive call do not appear. A call without a number means that no potency is given here. Activity calls are given as the source filed them. Unless noted, calls follow the shape of the full dose curve.

system: not listed separately; experiment: qHTS assay to identify small molecule agonists of the AP-1 signaling pathway - cell viability counter screen (AID 1159525); conditions: ME-180 AP-1-bla cells viability, ATP luminescence, 5 h; series mostly up to 76.8 µM; also: nearly all actives have a fitted effect of over 55% in size; also: potency is read from the fitted curve at half-maximal effect
In short: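 AP-1-bla ME-180 cells in Opti-MEM with 0.5% dialyzed FBS, compound exposure 5 h at 37 C in 15-point titration. Viability read in the same wells as ATP content by CellTiter-Glo luminescence, normalised to tetra-n-octylammonium bromide and DMSO controls.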

| SMILES | Potency | viability change, negative = cytotoxic |
| --- | --- | --- |
| CCCCCCCCCCCCCCCC[n+]1ccccc1 | 32.3 µM (active) and 54.9 µM (active) and 43 µM (active) | – |
| Brc1c(Br)c(Br)c(Oc2c(Br)c(Br)c(Br)c(Br)c2Br)c(Br)c1Br | – | 2.51% [at 15.8 µM] (inactive) |
| CCC(C)c1cc([N+](=O)[O-])cc([N+](=O)[O-])c1OC(=O)C=C(C)C (stereo not given) | inactive | – |
| CN(CCCC(=O)c1cccnc1)N=O | inactive | – |
| N#Cc1ccc(O)cc1 | inactive | – |
| N#C/C=C/c1ccccc1 | inactive | – |
| CC(=O)OC1(c2ccccc2)CCN(CCc2ccccc2)CC1 | inactive | – |
| ClC1=C(Cl)C2(Cl)C3C(Cl)C=CC3C1(Cl)C2(Cl)Cl (stereo not given) | 43.8 µM (active) | – |
| CC(C)(C)c1cc([N+](=O)[O-])cc(C(C)(C)C)c1O | inactive | – |
| Oc1ccc(I)cc1 | inactive | – |
| CC(=O)C(Cl)(Cl)Cl | inactive | – |
| CN(C)[C@@H]1C(=O)C(C(N)=O)=C(O)[C@@]2(O)C(=O)C3=C(O)c4c(O)ccc(Cl)c4[C@@](C)(O)[C@H]3C[C@@H]12 | inactive | – |
| CCS(=O)(=O)c1cccnc1S(=O)(=O)NC(=O)Nc1nc(OC)cc(OC)n1 | inactive | – |
| COS(=O)(=O)c1ccc(C)cc1 | inactive | – |
| c1ccc(Nc2ccc3ccccc3c2)cc1 | 48.7 µM (active) | – |
| O=C1c2ccccc2C(=O)C1C(=O)C(c1ccccc1)c1ccc(Cl)cc1 (stereo not given) | inactive | – |
| N#Cc1c(-c2ccc(Cl)cc2)[nH]c(C(F)(F)F)c1Br | inactive | – |
| CCCCCCCCCCCCCCCC[N+](C)(C)C | 49 µM (active) and 26.8 µM (active) | – |
| CSCCCN=C=S | inactive | – |
| O=C(CCCN1CCC2(CC1)C(=O)NCN2c1ccccc1)c1ccc(F)cc1 | inactive | – |
| Clc1ccc(C(c2ccccc2Cl)C(Cl)(Cl)Cl)cc1 (stereo not given) | 36.1 µM (active) | – |
| CC(C)Oc1cccc(NC(=O)c2ccccc2C(F)(F)F)c1 | inactive | – |
| Clc1ccc(COC(Cn2ccnc2)c2ccc(Cl)cc2Cl)cc1 (stereo not given) | 54.7 µM (active) and 23.9 µM (active) | – |
| N#CCCO | inactive | – |
| [Cd+2].[Cl-].[Cl-] | inactive | – |
| ClC(Cl)=C(c1ccc(Cl)cc1)c1ccc(Cl)cc1 | 44.7 µM (active) | – |
| COc1ccc([N+](=O)[O-])cc1O | inactive | – |
| CC1(C)CN=C(NN=C(/C=C/c2ccc(C(F)(F)F)cc2)/C=C/c2ccc(C(F)(F)F)cc2)NC1 | 43.6 µM (active) | – |
| COc1cccc2c1C(=O)c1c(O)c3c(c(O)c1C2=O)C[C@@](O)(C(=O)CO)CC3OC1CC(N2CCOC(OC)C2)C(O)C(C)O1 (stereo not given in full) | inactive | – |
| ClC1=C(Cl)C2(Cl)C3C(Cl)C(Cl)CC3C1(Cl)C2(Cl)Cl (stereo not given) | 24.5 µM (active) and 34.7 µM (active) | – |

system: not listed separately; experiment: qHTS assay to identify small molecule agonists of the AP-1 signaling pathway (AID 1159526); conditions: ME-180 (cervical carcinoma) AP-1-bla reporter, beta-lactamase FRET ratio, 5 h; series mostly up to 76.8 µM

| SMILES | activation | Potency |
| --- | --- | --- |
| Brc1c(Br)c(Br)c(Oc2c(Br)c(Br)c(Br)c(Br)c2Br)c(Br)c1Br | 8.87% [at 15.8 µM] (inactive) | – |
| CN(CCCC(=O)c1cccnc1)N=O | – | inactive |
| N#Cc1ccc(O)cc1 | – | inactive |
| N#C/C=C/c1ccccc1 | – | inactive |
| Oc1ccc(I)cc1 | – | inactive |
| CCS(=O)(=O)c1cccnc1S(=O)(=O)NC(=O)Nc1nc(OC)cc(OC)n1 | – | inactive |
| COS(=O)(=O)c1ccc(C)cc1 | – | inactive |
| CSCCCN=C=S | – | inactive |
| CC(=O)/C=C/c1ccc2c(c1)OCO2 | – | inactive |
| CC(C)Oc1cccc(NC(=O)c2ccccc2C(F)(F)F)c1 | – | inactive |
| N#CCCO | – | inactive |
| COc1ccc([N+](=O)[O-])cc1O | – | inactive |

biological target: Retinoic acid receptor RXR-alpha (Homo sapiens) (UniProt P19793); experiment: qHTS assay to identify small molecule agonists of the RXR signaling pathway (AID 1159527); conditions: HEK293T RXRa-UAS-bla, beta-lactamase ratio, 16 h; series mostly up to 76.8 µM; also: nearly all actives have a fitted effect of over 35% in size
In short: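 Fluorescence ratio readout (460 vs 530 nm) from GeneBLAzer RXR-alpha HEK 293T cells after 16 hr compound treatment; cells seeded 5 hr beforehand in low-serum, charcoal-stripped medium.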

Retinoic acid receptor RXR-alpha (Homo sapiens), sequence (P19793 whole entry, looked up): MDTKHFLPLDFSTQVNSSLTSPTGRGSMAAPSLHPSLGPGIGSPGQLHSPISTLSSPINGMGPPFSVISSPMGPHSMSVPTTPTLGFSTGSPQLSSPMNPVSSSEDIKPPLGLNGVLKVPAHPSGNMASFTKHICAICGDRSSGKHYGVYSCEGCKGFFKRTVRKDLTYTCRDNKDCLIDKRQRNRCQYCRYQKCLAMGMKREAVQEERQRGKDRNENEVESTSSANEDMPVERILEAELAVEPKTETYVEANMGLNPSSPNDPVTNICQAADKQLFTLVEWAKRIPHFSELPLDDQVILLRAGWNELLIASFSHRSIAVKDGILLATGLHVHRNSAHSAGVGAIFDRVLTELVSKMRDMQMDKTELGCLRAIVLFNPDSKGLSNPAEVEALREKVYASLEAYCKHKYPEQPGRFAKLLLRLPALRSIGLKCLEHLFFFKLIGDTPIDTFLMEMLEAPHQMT

| SMILES | activation | outcome |
| --- | --- | --- |
| Brc1c(Br)c(Br)c(Oc2c(Br)c(Br)c(Br)c(Br)c2Br)c(Br)c1Br | 5.85% [at 15.8 µM] (inactive) | – |
| CN(CCCC(=O)c1cccnc1)N=O | – | inactive |
| N#Cc1ccc(O)cc1 | – | inactive |
| N#C/C=C/c1ccccc1 | – | inactive |
| CC(=O)OC1(c2ccccc2)CCN(CCc2ccccc2)CC1 | – | inactive |
| CC(C)(C)c1cc([N+](=O)[O-])cc(C(C)(C)C)c1O | – | inactive |
| Oc1ccc(I)cc1 | – | inactive |
| CCS(=O)(=O)c1cccnc1S(=O)(=O)NC(=O)Nc1nc(OC)cc(OC)n1 | – | inactive |
| COS(=O)(=O)c1ccc(C)cc1 | – | inactive |
| c1ccc(Nc2ccc3ccccc3c2)cc1 | – | inactive |
| CSCCCN=C=S | – | inactive |
| Oc1ccc(C(c2ccc(O)cc2)(C(F)(F)F)C(F)(F)F)cc1 | – | inactive |
| N#CCCO | – | inactive |
| COc1ccc([N+](=O)[O-])cc1O | – | inactive |

system: not listed separately; experiment: qHTS assay to identify small molecule agonists of the RXR signaling pathway - cell viability counter screen (AID 1159529; active = well fitted cell-killing curve with a large enough effect in the repeat runs; also: nearly all actives have a fitted effect of over 50% in size; also: potency is read from the fitted curve at half-maximal effect;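 as to activity change, negative = cytotoxicity: HEK 293T cells carrying an RXR-alpha UAS beta-lactamase reporter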); conditions: RXR-alpha-bla HEK293T viability, CellTiter-Glo, 16 h; series mostly up to 76.8 µM
In short: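 Viability read-out for the RXR-alpha agonist qHTS: luminescent CellTiter-Glo signal after 30 min at RT. HEK 293T bla reporter cells, 2% charcoal-stripped FBS, 16 hr compound incubation; tetraoctyl ammonium bromide as cytotoxic control.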

| SMILES | Potency | activity change, negative = cytotoxicity |
| --- | --- | --- |
| CCCCCCCCCCCCCCCC[n+]1ccccc1 | 17.1 µM (active) [middle of 4 runs] | – |
| Brc1c(Br)c(Br)c(Oc2c(Br)c(Br)c(Br)c(Br)c2Br)c(Br)c1Br | – | 2.64% [at 15.8 µM] (inactive) |
| CN(CCCC(=O)c1cccnc1)N=O | inactive | – |
| N#C/C=C/c1ccccc1 | inactive | – |
| CC(=O)OC1(c2ccccc2)CCN(CCc2ccccc2)CC1 | inactive | – |
| Oc1ccc(C2(c3ccc(O)cc3)CCCCC2)cc1 | 36.8 µM (active) | – |
| ClC1=C(Cl)C2(Cl)C3C(Cl)C=CC3C1(Cl)C2(Cl)Cl (stereo not given) | 34.7 µM (active) | – |
| Oc1ccc(I)cc1 | inactive | – |
| CN(C)[C@@H]1C(=O)C(C(N)=O)=C(O)[C@@]2(O)C(=O)C3=C(O)c4c(O)ccc(Cl)c4[C@@](C)(O)[C@H]3C[C@@H]12 | inactive | – |
| CCS(=O)(=O)c1cccnc1S(=O)(=O)NC(=O)Nc1nc(OC)cc(OC)n1 | inactive | – |
| COS(=O)(=O)c1ccc(C)cc1 | inactive | – |
| c1ccc(Nc2ccc3ccccc3c2)cc1 | 43.4 µM (active) | – |
| CCCCCCCCCCCCCCCC[N+](C)(C)C | 10.6 µM (active) and 24.5 µM (active) and 12 µM (active) | – |
| Cc1cc(C(C)(C)c2cc(C)c(O)c(C)c2)cc(C)c1O | 47.4 µM (active) | – |
| CSCCCN=C=S | inactive | – |
| Cn1cc(C2=C(c3cn(C4CCN(Cc5ccccn5)CC4)c4ccccc34)C(=O)NC2=O)c2ccccc21 | inactive | – |
| O=C(CCCN1CCC2(CC1)C(=O)NCN2c1ccccc1)c1ccc(F)cc1 | inactive | – |
| Clc1ccc(C(c2ccccc2Cl)C(Cl)(Cl)Cl)cc1 (stereo not given) | 49.3 µM (active) and 25.6 µM (active) | – |
| Oc1ccc(C(c2ccc(O)cc2)(C(F)(F)F)C(F)(F)F)cc1 | 48.8 µM (active) | – |
| CC(=O)/C=C/c1ccc2c(c1)OCO2 | inactive | – |
| Clc1ccc(COC(Cn2ccnc2)c2ccc(Cl)cc2Cl)cc1 (stereo not given) | 32.3 µM (active) and 38.7 µM (active) | – |
| N#CCCO | inactive | – |
| [Cd+2].[Cl-].[Cl-] | 17.5 µM (active) and 24.5 µM (active) | – |
| ClC(Cl)=C(c1ccc(Cl)cc1)c1ccc(Cl)cc1 | 56.3 µM (active) and 43.6 µM (active) | – |
| C=CC(=O)OCC(COC(=O)C=C)(COC(=O)C=C)COC(=O)C=C | 17.4 µM (active) | – |
| COc1ccc([N+](=O)[O-])cc1O | inactive | – |
| CC1(C)CN=C(NN=C(/C=C/c2ccc(C(F)(F)F)cc2)/C=C/c2ccc(C(F)(F)F)cc2)NC1 | 13.8 µM (active) | – |
| COc1cccc2c1C(=O)c1c(O)c3c(c(O)c1C2=O)C[C@@](O)(C(=O)CO)CC3OC1CC(N2CCOC(OC)C2)C(O)C(C)O1 (stereo not given in full) | inactive | – |
| ClC1=C(Cl)C2(Cl)C3C(Cl)C(Cl)CC3C1(Cl)C2(Cl)Cl (stereo not given) | 21.8 µM (active) and 21.9 µM (active) | – |
